Only a selection was taken, and hits are over-represented in it overall.
RE007 growth inh: less growth of the S. pombe RE007 Vpr strain. Potency, µM (top dose mostly 92.2 µM), for the others: at the highest dose activity change, negative = less growth, usual class: inhibitors. 360,000 compounds, 0.21% hits. AID 651644. S. pombe RE007 Vpr strain, BacTiter-Glo ATP luminescence, 24 h; active = well fitted falling curve with a large enough effect; inconclusive = small, poorly fitted or top-dose-only effect; inactive = no such curve, though single readings can be large or run the other way; note: potency is the fitted concentration of half-maximal effect; % is set by controls: 0 for no effect and ±100 for the full control effect; nearly all actives have a fitted effect of over 50% in size
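Fission yeast RE007 carrying one integrated HIV-1 vpr copy, seeded at OD 0.01 in PMG+AL medium with 23 nL pinned compound. Grown 24 h at 30 degrees; viability read by BacTiter-Glo luminescence after 5 min.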
LmPK inh: inhibitors of Leishmania mexicana pyruvate kinase | Q27686 | purified LmPK, Kinase-Glo ATP luminescence, 1 h | Potency, µM (series often up to 57.5 µM), without a hit: at the top dose activity change, negative = inhibition, most hits filed as inhibitors | 290,000 compounds, 0.37% hits | AID 1721; note: potency is the fitted concentration of half-maximal effect; % is set by controls: 0 for no effect and ±100 for the full control effect
Target sequence (Q27686 whole entry, looked up): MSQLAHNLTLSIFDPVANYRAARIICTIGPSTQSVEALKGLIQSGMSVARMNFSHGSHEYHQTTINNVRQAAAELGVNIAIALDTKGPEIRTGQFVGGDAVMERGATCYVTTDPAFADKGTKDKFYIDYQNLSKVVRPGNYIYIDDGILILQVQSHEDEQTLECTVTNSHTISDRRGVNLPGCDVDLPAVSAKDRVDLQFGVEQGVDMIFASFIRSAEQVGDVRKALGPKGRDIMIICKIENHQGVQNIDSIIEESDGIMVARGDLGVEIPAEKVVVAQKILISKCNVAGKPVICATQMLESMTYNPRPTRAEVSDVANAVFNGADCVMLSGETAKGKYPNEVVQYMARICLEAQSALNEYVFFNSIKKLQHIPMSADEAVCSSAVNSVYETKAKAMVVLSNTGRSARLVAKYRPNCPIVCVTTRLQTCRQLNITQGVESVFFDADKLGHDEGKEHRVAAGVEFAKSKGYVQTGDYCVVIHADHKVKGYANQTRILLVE
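Purified LmPK (0.1 nM) with 0.5 mM PEP and 0.1 mM ADP in imidazole buffer pH 7.2 with MgCl2/KCl, 1 h at room temperature. ATP formed was read by luciferase luminescence and normalized to no-enzyme and uninhibited controls.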
Giardia FBPA inh: blocks Giardia fructose-bisphosphate aldolase activity | A8B2U2 | purified Giardia FBPA | Potency, µM (top dose mostly 59.6 µM), inactives show top-dose activity, negative = inhibition, actives largely listed as inhibitors | 290,000 compounds, 0.71% hits | AID 2451; note: potency is the fitted concentration of half-maximal effect; % is set by controls: 0 for no effect and ±100 for the full control effect; nearly all actives have a fitted effect of over 55% in size
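40 nM FBPA preincubated 10 min at RT with compound (up to 57.5 uM final), then substrate plus GAPDH/TPI/NAD/arsenate coupling and diaphorase/resazurin added. Fluorescence read after 20 min at RT, 525/598 nm.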
CHX counter-1: affects cycloheximide protein synthesis inhibition readout, counter-screen. cell reporter, cycloheximide protein synthesis inhibition counterscreen. 300,000 compounds, 12% hits. AID 2314. max response, %; in the data active = max response mostly above about 13%, no sharp cut-off; inactive = mostly below about 14%; note: read at 38.3 µM for the half of the compounds with a filed dose; 0% is about no effect
Tb PYK inh: inhibitors of Trypanosoma brucei pyruvate kinase | Q57TT1 | TbPYK enzyme, Kinase-Glo Plus ATP luminescence, 45 min | Potency, µM (series often up to 76.8 µM), for inactives: at the top dose activity, negative = inhibition, most hits filed as inhibitors | 410,000 compounds, 0.12% hits | AID 624173; note: potency is the fitted concentration of half-maximal effect; % is set by controls: 0 for no effect and ±100 for the full control effect; nearly all actives have a fitted effect of over 50% in size
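Luminescence from Kinase-Glo Plus, added after a 45-minute room-temperature reaction, served as the end-point read-out. The enzyme and substrate were preincubated with compound before ADP (130 uM final) initiated turnover. Concentration-effect curves came from normalized qHTS data.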
Shiga inhibitor: Shiga toxin inhibition. Vero cells, Shiga toxin protein synthesis inhibition reporter. inhibition, % at 38.7 µM. 290,000 compounds, 9.2% hits; in the data active = inhibition mostly above about 28%, no sharp cut-off; inactive = mostly below about 43%; note: 0% is about no effect
CHX counter-2: counter-screen for Shiga toxin inhibitors: cycloheximide protein synthesis block. 510 compounds, 3% hits. Potency, µM (series often up to 38.3 µM), without a hit: at the top dose activity (activation), actives largely listed as activators. shares compounds with Shiga inhibitor. Cycloheximide counterscreen, protein synthesis reporter, Shiga toxin assay; calls by dose curve; note: potency is the fitted concentration of half-maximal effect; 0% is about no effect
* hit, by the source's call; i = inactive; ? = inconclusive; · = not tested or not shown; + = active, no number; [ ] = remark or other dose. Unless noted, calls come from the whole dose curve; as a rule, active = well fitted curve in the direction sought with a large enough effect; inconclusive = small, poorly fitted or top-dose-only effect, or another doubt; inactive = no such curve, though single readings can be large; an effect the other way counts as inactive or inconclusive.

SMILES | RE007 growth inh | LmPK inh | Giardia FBPA inh | CHX counter-1 | Tb PYK inh | Shiga inhibitor | CHX counter-2
CC(Oc1ccc(F)cc1Br)c1nc2ccccc2c(=O)[nH]1 (stereo not given) | 8.1% | 0.4% | -7.6% | -1.7 | 53.0% | 71.0* | ?
Cc1cccc(C(=O)Nc2nnc(SCC(=O)NC3CC3)s2)c1 | 8.5% | -6.6% | -23.7% | -3.0 | -8.4% | 53.3* | ?
CCC(Oc1ccccc1)C(=O)Nc1cc(-c2ccccc2F)nn1-c1ccccc1 (stereo not given) | · | · | · | · | 6.2% | · | ·
CCN(CC)S(=O)(=O)c1ccc(C(=O)NCCc2ccccn2)cc1 | -3.8% | -1.0% | 0.0% | 11.3 | -2.2% | 45.4* | 3.0%
CCN(CCNC(=O)C1CCN(Cc2nc(-c3cccc(Cl)c3)oc2C)CC1)c1ccccc1 | 11.2% | -4.9% | -20.9% | 10.4 | 2.6% | 104.7* | -2.0%
COc1cccc(CNC(=O)CCn2cnc3ccccc3c2=O)c1 | · | · | · | · | 0.5% | · | ·
Nc1ccc(C(=O)NC2CCSc3ccccc32)cc1[N+](=O)[O-] (stereo not given) | 0.0% | -0.3% | · | 18.2 | 8.9% | 28.0* | ?
CC(=O)[C@@H]1[C@@H]2C(=O)N(c3ccc(F)c(Cl)c3)C(=O)[C@@H]2C2c3ccccc3C=CN21 (stereo not given in full) | · | 5.2% | ? | -2.5 | · | + | -0.8%
CC[C@H]1C(c2cccc(Cl)c2)=NN(c2ccccc2)[C@@H]1CO | · | · | -15.1%[89.2 µM] | 15.6 | · | i | ·
O=C(Cn1c(SCc2ccc(F)cc2)nc2cccnc21)Nc1ccccc1F | · | · | · | · | 3.8% | · | ·
O=c1n(Cc2ccc(F)cc2)nc2n1-c1ccccc1SC2 | 2.0% | -3.3% | 2.7% | 14.0 | 0.3% | 31.2* | 5.8%
COc1cccc(OC)c1OCCCOc1ccc(C)cc1Br | -6.5% | 2.4% | -11.2% | 6.8 | -7.6% | 22.0* | 2.5%
Cc1ccc(Oc2nn[nH]n2)cc1 | 1.3% | -0.5% | -6.8% | -1.8 | 0.0% | 46.9* | 1.6%
Cc1nn(-c2ccc(C(=O)O)cc2)c2c1C(=O)CC(C)(C)C2 | 5.9% | -3.0% | 5.9% | -1.7 | 1.6% | 80.9* | -4.8%
CCOC(=O)COc1ccc(CC)cc1C(=O)c1ccn2nc(-c3ccc(F)cc3)cc2n1 | · | · | · | · | -3.1% | · | ·
Cc1c(NC(=O)c2ccc3c(c2)OCO3)cccc1-c1nc2ccccc2o1 | 6.9% | 1.0% | 0.0% | 7.9 | -4.9% | 39.2* | 3.6%
Cc1cnc(CN(C)C(=O)c2cc(COc3c(F)cccc3F)on2)[nH]1 | -9.7% | 4.4% | -1.2% | -2.0 | 0.6% | -2.7 | ·
Cc1ccc2c(CN3CCCCC3C)cc(=O)oc2c1C (stereo not given) | -21.2% | 0.0% | -11.7% | 5.4 | 9.2% | 40.1* | -1.3%
COc1cc2c(c(OC)c1OC)-c1c(cc(OC)c(OC)c1OC)C[C@](C)(O)[C@@H](C)C2 | 15.7% | -1.8% | 2.1% | 1.5 | 1.3% | 48.7* | -1.0%
COc1ccccc1CNC(=O)c1csc2c1CCCC2 | 6.0% | 3.5% | -14.4% | 6.3 | -7.4% | 38.8* | 3.3%
COc1ccc(-n2c(=O)c(-c3ccc(Cl)cc3)nc3cnc(N(C)C)nc32)cc1 | · | · | -2.9% | · | · | · | ·
CCOc1ccc2nc(NC(=O)CN3CCN(c4ccccn4)CC3)sc2c1 | -6.8% | 6.8% | -10.1% | 13.5 | 0.0% | 55.7* | 3.7%
Cc1ccc(C(=O)CSc2nnnn2C(C)C)c(C)c1 | 1.6% | -2.0% | -2.9% | 1.3 | -5.3% | 33.3* | 0.318µM*
COc1cc(/C=C2/C(=O)c3cccc([N+](=O)[O-])c3C2=O)c(Br)cc1O | -12.3% | 14.1µM* | -29.6% | 4.0 | ? | 61.1* | ?
COC(=O)C1=C[C@@H](C(=O)OC)C2C3=C(C(=O)[C@@]2(C)NC(=O)c2ccccc2)[C@H](C)n2c(=O)n(-c4ccccc4)c(=O)n2[C@@H]3C1 (stereo not given in full) | · | · | -6.9% | -3.4 | · | -1.8 | ·
CC(=O)c1ccc(N2CCN(C(=O)c3cc4ccc5cccnc5c4[nH]3)CC2)cc1 | · | · | · | · | 0.8% | · | ·
